The list is not random: actives were taken first. Their share in the collection is about 18%.
TDP1 cell CPT = qHTS for Inhibitors of human tyrosyl-DNA phosphodiesterase 1 (TDP1): qHTS in cells in presence of CPT | chicken DT40 Tdp1-/-;hTDP1 cells + 20 nM CPT, ATP luminescence, 48 h | Potency, µM (titrated, usually from 46.2 µM), inactives show at the highest dose activity change, negative = growth inhibition, actives largely listed as inhibitors | hit rate 12% among 420,000 | AID 686979, 2013; note: potency is the fitted concentration of half-maximal effect; nearly all actives have a fitted effect of over 55% in size
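Cell growth measured by CellTiter-Glo luminescence after a minimum 48 h, 37 C compound exposure with 20 nM CPT in Tdp1-knockout DT40 cells stably expressing hTDP1, seeded 400/well; qHTS titration format.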
Six1-Eya2 blk = qHTS Assay for Inhibitors of the Six1/Eya2 Interaction. Homeobox protein SIX1 (Homo sapiens) + Protein phosphatase EYA2 (Homo sapiens), …. AlphaScreen GST-Six1/His-Eya2 binding, biochemical; stronger effect = lower value. activity change, % (no concentration beside the values). hit rate 0.56% among 360,000. AID 651725, 2012; in the data active = activity change below about -65%; inconclusive = mostly about -30% to -63%
Target sequence (O00167 whole entry, looked up): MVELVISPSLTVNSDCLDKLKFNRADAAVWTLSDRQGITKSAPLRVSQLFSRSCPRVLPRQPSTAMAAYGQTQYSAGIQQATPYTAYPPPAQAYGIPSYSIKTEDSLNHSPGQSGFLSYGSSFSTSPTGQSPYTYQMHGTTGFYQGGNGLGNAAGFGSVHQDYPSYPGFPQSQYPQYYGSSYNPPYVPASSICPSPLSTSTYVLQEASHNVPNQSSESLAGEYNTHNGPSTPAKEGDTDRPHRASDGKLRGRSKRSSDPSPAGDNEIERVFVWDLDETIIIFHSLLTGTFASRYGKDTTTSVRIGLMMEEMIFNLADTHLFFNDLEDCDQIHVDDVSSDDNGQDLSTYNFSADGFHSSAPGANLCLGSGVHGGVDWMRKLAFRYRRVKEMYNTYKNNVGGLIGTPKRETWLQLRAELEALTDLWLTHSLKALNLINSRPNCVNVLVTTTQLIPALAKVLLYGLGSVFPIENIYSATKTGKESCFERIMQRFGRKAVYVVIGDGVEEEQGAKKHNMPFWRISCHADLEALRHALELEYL
Target sequence (Q15475 whole entry, looked up): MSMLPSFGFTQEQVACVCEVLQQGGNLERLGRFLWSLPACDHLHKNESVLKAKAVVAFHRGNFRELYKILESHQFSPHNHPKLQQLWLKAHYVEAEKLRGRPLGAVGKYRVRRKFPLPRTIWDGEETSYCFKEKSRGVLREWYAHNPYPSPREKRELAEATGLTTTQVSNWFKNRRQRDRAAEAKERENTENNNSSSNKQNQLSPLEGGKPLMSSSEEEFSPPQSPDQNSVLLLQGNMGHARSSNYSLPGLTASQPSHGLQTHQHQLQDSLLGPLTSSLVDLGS
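AlphaScreen luminescence read after one hour at 37 °C in darkness. Pin-transferred compounds met GST-Six1 and His-Eya2 protein (5X stock 250 nM/500 nM) plus glutathione donor and Ni-chelate acceptor beads (5X, 50 ug/mL).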
IL1B secr inh = qHTS for Inhibitors of Inflammasome Signaling: IL-1-beta AlphaLISA Primary Screen; AID 743279, 2014; activity change, % at 57.5 µM; hit rate 4.7% among 360,000; THP-1 LPS/ATP IL-1B secretion, AlphaLISA, 16 h; stronger effect = lower value; in the data active = activity change below about -50%; inconclusive = mostly about -30% to -49%
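Secreted IL-1B measured by AlphaLISA bead assay after 16 h compound exposure of THP-1 cells; compounds (final up to 57.5 uM) added 1 h before LPS (250 ng/mL) and ATP (1.25 mM) stimulation; lower signal means less secretion.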
TDP1 cell noCPT = qHTS for Inhibitors of human tyrosyl-DNA phosphodiesterase 1 (TDP1): qHTS in cells in absence of CPT. Potency, µM (top dose mostly 46.2 µM), for inactives: at the highest dose activity change, negative = growth inhibition, hits mostly inhibitors. DT40 Tdp1-/- hTDP1 cells, no CPT, ATP luminescence, 48 h. hit rate 15% among 420,000. AID 686978, 2013; note: potency is the fitted concentration of half-maximal effect; nearly all actives have a fitted effect of over 55% in size
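Growth kinetics read by CellTiter-Glo luminescence after ≥48 hr at 37 °C. Cells: DT40 Tdp1-/- stably carrying human TDP1, 400 per well, compound exposure in the absence of CPT (DMSO vehicle).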
TDP1 block = qHTS Assay for Inhibitors of Tyrosyl-DNA Phosphodiesterase (TDP1) | Potency, µM (titrated, usually from 130 µM), for inactives: top-dose activity change, negative = inhibition, hits mostly inhibitors | Tyrosyl-DNA phosphodiesterase 1 (Homo sapiens), Q9NUW8 | hit rate 0.28% among 350,000 | recombinant TDP1, AlphaScreen DNA substrate cleavage | AID 485290, 2010; note: potency is the fitted concentration of half-maximal effect; nearly all actives have a fitted effect of over 40% in size
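Recombinant human Tdp1 (E. coli-expressed, 1 nM final) preincubated with compounds 15 min at room temperature, then 5'-biotin/3'-phosphotyrosine-FITC DNA substrate (15 nM final) added for 5 min. AlphaScreen beads (10 ug/ml final) added 10 min; cleavage lowers signal.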
CtBP-E1A blk = qHTS Assay for Inhibitors of the CtBP/E1A Interaction | AID 651724, 2012 | activity change, % (concentration not given with the values) | AlphaScreen GST-E1A/His-CtBP binding, 1536-well; stronger effect = lower value | CtBP / adenovirus E1A interaction (AlphaScreen) | hit rate 0.49% among 340,000; in the data active = activity change below about -65%; inconclusive = mostly about -30% to -63%
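Protein mix (5X: 125 nM each GST-E1A, His-CtBP) was incubated with pinned compound 2 h at 37 deg C in dark, in 50 mM Tris pH 8.0 buffer with 300 mM NaCl. Glutathione donor and nickel acceptor beads followed; AlphaScreen signal read after 1 h.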
Active calls of the source: *; ? = inconclusive; nt = not tested or not shown; [ ] = dose if it differs, or a comment. Unless noted, calls come from the whole dose curve; as a rule, active = well fitted curve in the direction sought with a large enough effect; inconclusive = small, poorly fitted or top-dose-only effect, or another doubt; inactive = no such curve, though single readings can be large; an effect the other way counts as inactive or inconclusive. % is set by controls: 0 for no effect and ±100 for the full control effect.

SMILES	TDP1 cell CPT	Six1-Eya2 blk	IL1B secr inh	TDP1 cell noCPT	TDP1 block	CtBP-E1A blk
Cc1cccc(Cn2c(SCC(=O)Nc3ccccc3)nc3c2c(=O)[nH]c(=O)n3C)c1	?	-1	?	21µM*	3%	-5
CC(C)CC1C(C#N)=C(N)Oc2n[nH]c(-c3cccs3)c21 (centres undefined)	?	19	-15	-24%	5%	28
CCn1c(O)c(N=NC(=O)Cc2csc(N3CCOCC3)n2)c2ccccc21	-21%	-29	-18	-26%	3%	5
COc1ccc(-c2onc(C)c2C)cc1S(=O)(=O)NCc1ccc(Br)cc1	10µM*	nt	nt	13µM*	3%	nt
Oc1cccc(/C=N/NC(=S)NCCN2CCOCC2)c1O	7.3µM*	-69*	119	5.8µM*	5%	-94*
Cc1ccc(NC(=O)c2cc(N3C(=O)C=CC3=O)ccc2Cl)cc1C	5.2µM*	-21	-14	4.6µM*	4%	-10
Cc1ccc(-n2c(SCc3ccccc3)nc3c([nH]c4ccccc43)c2=O)cc1	-26%	nt	nt	-5%	5%	nt
COc1ccc(OCC(=O)NNC(=O)Cn2c(=O)cnc3ccccc32)cc1	3%	-3	15	-11%	-6%[0.505 µM]	2
Cc1cnc2ccccc2c1C	2%	nt	nt	-19%	nt	nt
Cc1c(Cl)cccc1NC(=O)N1CCCN(c2nc(-c3ccccc3)ns2)CC1	?	-7	-61*	?	3%	1
Cc1ccc2ccc3cccnc3c2n1	0.92µM*	?	91	1µM*	nt	-90*
CC(=O)c1sc(N/N=C\c2ccc(Br)cc2)nc1C	?	8	-3	?	-3%	-4
Cc1ccccc1OCCC(=O)OCC(=O)NC1CCCC1	-8%	0	-1	0%	nt	4
CCOC(=O)C1=C[C@@H](C2CCCC2)N(S(=O)(=O)c2ccc([N+](=O)[O-])cc2)[C@H]1c1ccccc1	21µM*	-30	24	12µM*	nt	?
COc1cccc(NC(=O)c2sc3ncn(CC(=O)N4CCN(c5ccccn5)CC4)c(=O)c3c2C)c1	18µM*	-5	-8	?	4%	-10
O=C(CN1CCN(c2ccccc2O)CC1)Nc1cc(S(=O)(=O)N2CCCC2)ccc1Cl	16µM*	-5	?	?	-3%	-8
Cc1cccc(C)c1NC(=O)COC(=O)c1cccc2c1C(=O)c1ccccc1C2=O	12µM*	2	-6	8.2µM*	-5%	-1
CC(=O)OC1C=CN(C(C)=O)C(SC(C)(C)C)C1(C)O (centres undefined)	15%	4	-2	5%	nt	-12
COc1cc2cc(CN(Cc3nnnn3Cc3ccccc3)CC3CCCO3)c(=O)[nH]c2cc1OC (centres undefined)	?	-5	-20	?	6%	2
COc1ccc(C(C(=O)NC(C)(C)C)n2c(-c3ccc(-c4ccccc4)cc3)nc3ccccc32)cc1 (centres undefined)	?	13	8	13µM*	nt	26
CC(C)(C)N1C(=O)[C@H]2[C@@H](c3ccc(Br)cc3)N3C(=O)N(c4ccc(Br)cc4)C(=O)[C@@]3(Cc3ccccc3)[C@H]2C1=O	21µM*	-4	-21	?	nt	-4
COc1ccc(N2CCN(C(=O)c3cc(-c4cc(OC)ccc4OC)nc4ccccc34)CC2)cc1	23µM*	?	16	23µM*	10%	2
C(=N\Nc1nc(N2CCOCC2)nc(N2CCOCC2)n1)/c1cccnc1	0%	7	18	-11%	-5%	1
Cc1[nH]c2ccccc2c1C1(O)C(=O)N(Cc2ccccc2)c2ccc(Cl)cc21 (centres undefined)	6.5µM*	nt	nt	5.2µM*	8%	nt
Cc1cc2oc(=O)cc(-c3ccccc3)c2c(C)c1-c1ccc(N(C)C)cc1	?	?	13	?	5%[56.1 µM]	-22
SMILES	TDP1 cell CPT	Six1-Eya2 blk	IL1B secr inh	TDP1 cell noCPT	TDP1 block	CtBP-E1A blk
O=C1C=C(NCc2ccc(Cl)cc2Cl)C2(CCCCC2)O1	-19%	-1	?	-17%	-2%	12
CCOC(=O)c1cc(CC)sc1N1C(=O)CC(Sc2ccccc2C(=O)O)C1=O (centres undefined)	2.9µM*	-3	27	4.1µM*	-3%	-7
Cc1noc(C)c1NC(=O)N(C)C[C@@H]1Oc2cc(Br)ccc2S(=O)(=O)N([C@H](C)CO)C[C@@H]1C	8%	-1	25	0%	nt	7
CCCCOC(=O)c1ccc(NC(C)=O)cc1	4%	-7	15	-10%	-1%	7
OCCn1c(SC2CCCCC2)nc2ccccc21	-21%	2	-11	?	2%	15
CCC(=O)Nc1cccc(NC(=O)CSc2nnc(C3CC3)n2C)c1	-8%	4	2	-8%	3%	-1
N=C(CC(O)COc1ccccc1-c1ccccc1)N1CCCCC1 (centres undefined)	5.2µM*	nt	nt	3.3µM*	8%	nt
O=C(O)CCCC(=O)N(Cc1ccccc1)Cc1ccccc1	-7%	28	22	-11%	3%	46
O=C(NCc1ccccc1Br)c1cnc2sc(N3CCCCCC3)nn2c1=O	23µM*	nt	nt	4.1µM*	1%	nt
CCCOc1ccc(CC2C(=O)Nc3ccc(Br)cc32)cc1 (centres undefined)	?	nt	nt	18µM*	-3%	nt
Cc1cc(C(=O)Nc2nc(-c3ccccn3)cs2)ccc1[N+](=O)[O-]	2.3µM*	-71*	107	2.9µM*	9%	-14
N#CC1=C(N)OC2=C(CC/C2=C\c2ccccc2)C1c1ccccc1 (centres undefined)	13µM*	0	-22	10µM*	4%	8

From PubChem
